PubChem BioAssay AID687009 (National Center for Advancing Translational Sciences (NCATS), 2013)
Records with an inconclusive call do not appear. Calls of active or inactive are those of the source. Calls follow the shape of the dose curve; as a rule, active = well fitted curve in the direction sought with a large enough effect; inconclusive = small, poorly fitted or top-dose-only effect, or another doubt; inactive = no such curve, though single readings can be large or run the other way.

Biological target: Lysine-specific histone demethylase 1A (Homo sapiens) (UniProt O60341)
Assay: qHTS Assay for Inhibitors of Human Jumonji Domain Containing 2E (JMJD2E): Counterscreen with LSD1
Conditions: Amplex Red/HRP fluorescence; series mostly up to 57.1 µM
From the text: The fine interplay among methylation states of several lysine residues on the tails of histone proteins is a major determinant of the transcriptional state of the associated DNA coding regions and is commonly referred to as the histone code. Histone lysine demethylases catalyze the removal of methyl groups from methylated lysine sidechains on histones H3 and H4, thus antagonizing the reactions catalyzed by histone lysine methyltransferases. […] In search for novel inhibitors of JMJD2E demethylase, a member of the largest set of histone demethylases belonging to the Fe(II) and 2-oxoglutarate oxygenase (2OG) superfamily, we performed a quantitative high-throughput screen (Inglese 2006) by using an assay which utilizes a trimethylated peptide substrate corresponding to a fragment of histone H3 (sequence ARKme3STGGK) with detection of the formaldehyde co-product in real time by a formaldehyde dehydrogenase (FDH) coupled reaction. […]
The assay was performed in a buffer containing 10 mM HEPES, Na pH 7.5, 5 mM MgCl2, 50 mM KCl, 0.01% Nonidet P-40, and 0.1% BSA. […] The plate was then centrifuged at 1,000 rpm for 15 seconds, and the fluorescence intensity was recorded on a ViewLux High-throughput CCD imager (Perkin-Elmer) using standard TAMRA optics (525 nm excitation and 598 nm emission). The plate was then incubated for 30 min at room temperature, and a second read on the ViewLux was performed. […]

CN1CCN(c2cnc3c(O)ccc(C(=O)O)c3c2)CC1
outcome: inactive
